The target in test [1] is Cellular tumor antigen p53 (Homo sapiens) (UniProt P04637). Description: Primary qHTS for small molecule compounds that upregulate eGFP-tagged delta133p53alpha (in N-terminal) cells. (AID 2060322).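 For activation: cells pre-induced with doxycycline then dosed without doxycycline; series mostly up to about 56 µM; 0% = DMSO vehicle and 100% = reference activator.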 Note: nearly all actives have a fitted effect of over 75% in size. Note: potency is the fitted concentration of half-maximal effect. The note with it: NCI-H358 eGFP-delta133p53alpha fluorescence, 24 h; activation: hits give high values. The method in brief: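 NCI-H358 cells pre-induced 24 h with 10 ng/ml doxycycline for eGFP-delta133p53alpha, plated dox-free and exposed 24 h at 37C to titrated compounds. Fixed, Hoechst-stained; gated GFP peak intensity by laser scanning cytometry, normalized to DMSO (0%) and 57.5 uM 5-azacytidine (100%).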
(In general: Quantitative high-throughput screening tests each substance at several concentrations.)

For test [2], the target named is Aldehyde dehydrogenase, mitochondrial (Homo sapiens) (UniProt P05091). Description: qHTS for Inhibitors of the Aldehyde Dehydrogenase Family (ALDH2) Confirmatory screens (AID 2061303; active = well fitted inhibition curve with a large enough effect; title and protocol of this record describe different tests; note: nearly all actives have a fitted effect of over 45% in size; note: potency is the fitted concentration of half-maximal effect).
Test [3] in a line: qHTS for Inhibitors of the Aldehyde Dehydrogenase Family (ALDH1A2, ALDH1A3, ALDH2, ALDH3A1) (AID 2061307). For Potency: test system not described further here; potency is the fitted concentration of half-maximal effect. Note: nearly all actives have a fitted effect of over 50% in size.
The target of test [4] is Aldehyde dehydrogenase, mitochondrial (Homo sapiens) (UniProt P05091). Description: qHTS for Inhibitors of the Aldehyde Dehydrogenase Family (ALDH2) Primary screen (AID 2061308). Note: nearly all actives have a fitted effect of over 55% in size. Note: potency is the fitted concentration of half-maximal effect.
Test [5] deals with Retinaldehyde dehydrogenase 3 (Homo sapiens) (UniProt P47895). Briefly: qHTS for Inhibitors of the Aldehyde Dehydrogenase Family (ALDH1A3) Confirmatory screens (AID 2061311). Note: nearly all actives have a fitted effect of over 60% in size. Note: potency is the fitted concentration of half-maximal effect.
Test [6] has as its target Retinal dehydrogenase 2 (Homo sapiens) (UniProt O94788). Description: qHTS for Inhibitors of the Aldehyde Dehydrogenase Family (ALDH1A2) Confirmation screens (AID 2061314). Note: nearly all actives have a fitted effect of over 65% in size. Note: potency is the fitted concentration of half-maximal effect.
In test [7] the target is Retinaldehyde dehydrogenase 3 (Homo sapiens) (UniProt P47895). Briefly: qHTS for Inhibitors of the Aldehyde Dehydrogenase Family (ALDH1A3) Primary screen (AID 2061315). Note: potency is the fitted concentration of half-maximal effect.
The target in test [8] is Aldehyde dehydrogenase 1A1 (Homo sapiens) (UniProt P00352). Description: qHTS for Inhibitors of the Aldehyde Dehydrogenase Family (ALDH1A1) Confirmatory screens (AID 2061316). Note: nearly all actives have a fitted effect of over 65% in size. Note: potency is the fitted concentration of half-maximal effect.
The nature of test [9]: BET inhibitor-based combinations targeting novel dependencies in MECOM-rearranged (r) AML: OCI-AML3 cell line (AID 2202232). Note: nearly all actives have a fitted effect of over 35% in size. Note: potency is the fitted concentration of half-maximal effect. The note with it: Potency: OCI-AML3 viability. An outline of the steps:
(§1)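 Cells were plated at 500 per well and exposed to an 11-point dose series of each drug for 48 hr. Viability was measured by CellTiter-Glo luminescence, normalized to DMSO and empty-well controls, and summarized as AUC and per-cell-line Z-AUC.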

Test [10] in a line: BET inhibitor-based combinations targeting novel dependencies in MECOM-rearranged (r) AML: UCSD-AML1 cell line (AID 2202235).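 Note: series mostly up to about 46 µM; plate controls were DMSO vehicle wells for no effect and blank wells for full effect; nearly all actives have a fitted effect of over 40% in size.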 An outline of the steps: (§2)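 Activity is given as area under the curve and as Z-AUC, mean-centred within each cell line. It comes from 11-point dose curves normalized to DMSO and empty wells. CellTiter-Glo luminescence was read after 48 hr drug exposure of 500 cells/well.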

Test [11] addresses Retinaldehyde dehydrogenase 3 (Homo sapiens) (UniProt P47895). Briefly: qHTS for Inhibitors of the Aldehyde Dehydrogenase Family (ALDH1A3) Validation screen (AID 2061312). Note: % is set by controls: 0 for no effect and ±100 for the full control effect; nearly all actives have a fitted effect of over 45% in size.
Test [12] in a line: BET inhibitor-based combinations targeting novel dependencies in MECOM-rearranged (r) AML: SET-2 cell line (AID 2202231).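 For viability: plate controls were DMSO treated cells for no effect and wells without cells for full effect.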 Note: nearly all actives have a fitted effect of over 35% in size. Note: potency is the fitted concentration of half-maximal effect. The note with it: SET-2 AML cells viability, CellTiter-Glo luminescence, 48 h; viability: hits give low values, concentration not given here. The method in brief: as §1
For orientation: Cellular ATP, detected with luciferase, serves as a proxy for viable cell number.

The nature of test [13]: BET inhibitor-based combinations targeting novel dependencies in MECOM-rearranged (r) AML: MV-4-11 cell line (AID 2202233). Note: nearly all actives have a fitted effect of over 45% in size. Note: potency is the fitted concentration of half-maximal effect. The method in brief:
as §2

Test [14] is described as follows: BET inhibitor-based combinations targeting novel dependencies in MECOM-rearranged (r) AML: HNT-34 cell line (AID 2202234). Note: nearly all actives have a fitted effect of over 35% in size. Note: potency is the fitted concentration of half-maximal effect. The method in brief:
as §2

Test [15] can be described thus: BET inhibitor-based combinations targeting novel dependencies in MECOM-rearranged (r) AML: AML-191 cell line (AID 2202236;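 note: plate controls were vehicle wells for no effect and wells without cells for full effect; nearly all actives have a fitted effect of over 35% in size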). The method in brief:
as §1

Test [16] is described as follows: BET inhibitor-based combinations targeting novel dependencies in MECOM-rearranged (r) AML: AML-194 cell line (AID 2202237; note: nearly all actives have a fitted effect of over 40% in size; note: potency is the fitted concentration of half-maximal effect). The method in brief:
as §1

What is called viability is a read-out of living cells in per cent, often relative to untreated cells.

Values joined by “and” are separate entries in the source; they are usually repeats but may differ in a detail not shown here. Identical values can stand only once. Records with an inconclusive call do not appear. Values without a mark were called inactive. Active and inactive are the calls of the source. Unless noted, calls come from the whole dose curve; as a rule, active = well fitted curve in the direction sought with a large enough effect; inconclusive = small, poorly fitted or top-dose-only effect, or another doubt; inactive = no such curve, though single readings can be large; an effect the other way counts as inactive or inconclusive.

Cellular tumor antigen p53 (Homo sapiens), sequence (P04637 whole entry, looked up): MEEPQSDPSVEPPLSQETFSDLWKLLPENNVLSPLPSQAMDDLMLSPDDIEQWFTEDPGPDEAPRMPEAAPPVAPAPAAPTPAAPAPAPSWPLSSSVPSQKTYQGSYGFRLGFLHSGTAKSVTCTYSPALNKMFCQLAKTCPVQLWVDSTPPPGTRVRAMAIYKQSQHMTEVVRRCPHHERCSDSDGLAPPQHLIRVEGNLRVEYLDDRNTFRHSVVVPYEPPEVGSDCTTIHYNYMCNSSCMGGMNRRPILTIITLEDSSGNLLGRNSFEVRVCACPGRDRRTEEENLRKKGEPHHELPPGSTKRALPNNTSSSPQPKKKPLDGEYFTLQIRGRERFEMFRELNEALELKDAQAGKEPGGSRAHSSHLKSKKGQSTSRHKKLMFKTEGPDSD

For `C[S+](CC[C@H](N)C(=O)[O-])C[C@H]1O[C@@H](n2cnc3c(N)ncnc32)[C@H](O)[C@@H]1O` (some centres undefined), in test [1], the activation is 12.3%. Moreover, the Potency result in [2], in test [3], in [4], in test [5], in test [6] and in [7] was “inactive” throughout. In test [8], the Potency entry is “inactive”.
Turning to `O=c1cc(CN2CCOCC2)occ1OCCCCCSc1ccnc2cc(C(F)(F)F)ccc12`, the activation in test [1] was -4.65% and 8.33%. Moreover, the Potency result in [2], in test [4], in [5], in test [6], in [7] and in [9] was “inactive” in each case. Besides, the Potency result in test [10] was “inactive”. Besides, in [3], the Potency is 22.5 µM (active).
`NCCCCN(Cc1nc2ccccc2[nH]1)[C@H]1CCCc2cccnc21`: the activation in [1] is 1.43%. Besides, the Potency result in test [2], in test [3], in [4], in [11], in [6] and in test [7] was “inactive” each time. The Potency entry in test [8] is “inactive”.
`CC1=NN(c2ccccc2)C(=O)C1`: the activation in test [1] was -3.42% and 10.7% and -17%. Further, the Potency was 12.6 µM (active) in test [2]; 6.31 µM (active) in [3]; 0.794 µM (active) in test [4]; 8.91 µM (active) in test [5]; 1.42 µM (active) in [8]. Further, in [12], the viability was 112%. The Potency result in test [9], in test [13], in test [14], in test [10], in test [15] and in test [16] was “inactive” each time.
Consider `O=C1C[C@@H](c2ccc(O)cc2)Oc2cc(O)ccc21`, for which the activation in [1] was 4.3%. For the same compound, the Potency result in test [2], in test [4], in [6] and in test [8] was “inactive” throughout. Besides, the Potency in test [3] was 3.02 µM (active); in [5], 12.7 µM (active).
For `O=C(CCl)Nc1cccc(NC2=NS(=O)(=O)c3ccccc32)c1`, the Potency in test [1] was 26.9 µM (active); in test [6], 1.01 µM (active); in test [8], 12.7 µM (active); in test [12], 26.3 µM (active); in [9] it was 10.5 µM (active); in test [13] it was 16.6 µM (active). Further, the values for the Potency in [14] and in [16] were 5.25 µM (active) and 13.2 µM (active), respectively. Besides, the Potency entry in test [2], in [3], in test [4], in test [5] and in test [7] was “inactive” each time.
Take `Oc1ccc(CC2NCCc3cc(O)c(O)cc32)cc1` (centres undefined): the activation in test [1] is -12.9%. In addition, the Potency result in [2], in test [3], in test [4], in [5], in [6] and in test [8] was “inactive” in each case.
Turning to `COC(=O)N1CC2(CC2)C[C@H](C(=O)NO)[C@H]1C(=O)N1CCN(c2ccccc2)CC1`, the activation in test [1] was 12.6%. The Potency entry in test [2], in test [3], in [4], in test [5], in test [6] and in test [8] was “inactive” each time. Moreover, the Potency result in test [9], in [13], in [15] and in [16] was “inactive” each time.
Consider `N#Cc1ccc(-c2cnc3[nH]cc(NC(=O)c4cccnc4)c3c2)cc1`, for which the activation in test [1] is -4.46%. For the same compound, the Potency was 3.57 µM (active) in test [2]; 1.59 µM (active) in test [3]; 3.16 µM (active) in test [5]; 2.83 µM (active) in [6]; 12.7 µM (active) in [8]. Besides, the Potency result in [4] and in test [7] was “inactive” throughout.
For the compound `Clc1cccc(COc2cncc(N3CCNCC3)n2)c1`, the activation in test [1] was 14.8%. Also, the Potency result in [2], in test [3], in test [4], in [5], in test [6] and in [7] was “inactive” throughout. Further, the Potency result in [8] is “inactive”.
With `CC(C)(CC(=O)N1CCCC1)NCC(=O)N1C[C@@H](F)C[C@H]1C#N`, the activation in test [1] was 0.333%. Moreover, the Potency result in test [2], in test [3], in test [4], in test [5], in [6] and in [7] was “inactive” throughout. Moreover, the Potency entry in [8] was “inactive”.
In the case of `NC(=O)c1cccc(-c2cc(OC(=O)NC3CCCCC3)ccc2O)c1`, in test [1], the activation was 7%. Further, the Potency entry in test [2], in test [4], in test [5] and in test [7] was “inactive” throughout. Moreover, the Potency in test [3] was 10.1 µM (active).
Regarding `O=C(NCCN1CCN(c2cccc3ccc(O)cc23)CC1)c1ccc(F)cc1`, in [1], the activation was -8.04%. The Potency result in test [2], in [4] and in [6] was “inactive” each time. In addition, the Potency in test [3] is 15.8 µM (active); in test [5], 5.04 µM (active); in test [8], 10.1 µM (active).
As to `CC/C=C\[C@H](O)[C@H](O)C1=C(C)C(=O)[C@]2(O1)C(=O)N[C@@](O)(C(=O)c1ccccc1)[C@@H]2O`, the activation in test [1] was -14.5%. Besides, the Potency result in test [2], in test [3], in test [4], in test [5], in [6] and in [7] was “inactive” throughout.
Turning to `CC(C(=O)O)c1ccc2c(c1)CC(=O)c1ccccc1S2` (centres undefined), in test [1], the activation is 0.619% and -1.69% and -1.43%. Also, the Potency entry in [2], in test [3], in [4], in [5], in test [7] and in [8] was “inactive” in each case. The Potency result in test [9], in [13], in test [14], in [10], in test [15] and in [16] was “inactive” each time. Further, the viability in test [12] is 114%.
On to `CNC(=O)Nc1ccc(OC)c(NC(=O)NC(=O)c2cc(F)c(F)cc2Cl)c1`, for which, in [1], the activation was -5.67%. In addition, the Potency entry in test [2], in test [3], in [4], in test [5] and in [8] was “inactive” in each case. In addition, the Potency in test [7] was 28.2 µM (active).
For the compound `CCOC(=O)[C@H](CCc1ccccc1)N[C@@H](C)C(=O)N1C(=O)N(C)C[C@H]1C(=O)O`, in test [1], the activation was 12.6% and 0.333%. Also, the Potency result in test [2], in [3], in [4], in test [5], in test [6] and in [7] was “inactive” in each case. In addition, the Potency result in test [8] was “inactive”.
